From PubChem BioAssay
A number with no mark means an inactive call. For some of these results: Results with a measured potency or affinity are listed apart. Activity calls are given as the source filed them. Unless noted, no rule for the calls is given here.

Tests used:
[1] = antimalarial activity against Dd2 strain (AID 2302;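 active = growth inhibition above 50% at the single 2 µM test dose, taken to imply half-maximal potency below 2 µM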;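 also: 0% = DMSO untreated growth and 100% = chloroquine plus artemisinin killed control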); settings: P. falciparum Dd2 in RBCs, LDH growth readout, 72 h; at 2 µM; hits give high values
[2] = HepG2 cytotoxicity, primary screen, cytotoxicity control for P. falciparum antimalarial project, cell-based, ATP luminescence (AID 2303;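 active = inhibition above 50%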;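 also: 0% = DMSO wells and 100% = digitonin-killed cells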); settings: HepG2 viability, 24-48 h, at 10 µM, hits give high values
[3] = molecular target: L-lactate dehydrogenase (Plasmodium falciparum (isolate CDC / Honduras)) (UniProt Q27743); assay: PfLDH activity inhibition – cell lysate, 3D7 strain, counter-screen for P. falciparum growth inhibition project (AID 2304);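 also: 0% = vehicle and 100% = reference inhibitor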; settings: P. falciparum 3D7 crude extract, LDH APAD/NBT absorbance; at 2 µM; hits give high values
[4] = inhibition of 3D7 malaria parasite growth – strain 3D7 (AID 2306);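 also: 0% = DMSO wells and 100% = chloroquine plus artemisinin control wells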; settings: P. falciparum 3D7 erythrocytic growth, LDH absorbance, 72 h; at 2 µM; hits give high values
[5] = molecular target: Calcium-dependent protein kinase 1 (Plasmodium falciparum (isolate 3D7)) (UniProt P62344); assay: PfCDPK1 kinase inhibitors, biochemical, TCAMS library (AID 1159585; cut-off not given, nearly all actives have IC50 up to about 0.98 µM;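 also: inhibitors leave more ATP so luminescence rises with inhibition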); settings: recombinant PfCDPK1, Kinase-Glo ATP depletion luminescence
[6] = molecular target: Plasmodium falciparum protein kinase 6 (PK6, PF3D7_1337100) (UniProt Q8IDW1); assay: PfPK6 kinase inhibitors, biochemical, TCAMS library (AID 1159586); settings: recombinant PfPK6, Kinase-Glo ATP depletion luminescence
[7] = molecular target: Protein kinase 7 (PK7), Plasmodium falciparum 3D7 (PF3D7_0213400) (UniProt Q7YTF7); assay: inhibition of Plasmodium PK7 catalytic activity – biochemical, TCAMS antimalarial set, Kinase-Glo luminescence (AID 1159587); settings: recombinant PfPK7, Kinase-Glo ATP depletion luminescence
[8] = molecular target: Calcium-dependent protein kinase 4 (Plasmodium falciparum (isolate 3D7)) (UniProt Q8IBS5); assay: PfCDPK4 kinase inhibitors, biochemical, TCAMS library (AID 1159588; cut-off not given, nearly all actives have IC50 up to about 0.91 µM); settings: recombinant PfCDPK4, Kinase-Glo ATP depletion luminescence
Chain of Calcium-dependent protein kinase 4 (Plasmodium falciparum (isolate 3D7)) (Q8IBS5 whole entry, looked up): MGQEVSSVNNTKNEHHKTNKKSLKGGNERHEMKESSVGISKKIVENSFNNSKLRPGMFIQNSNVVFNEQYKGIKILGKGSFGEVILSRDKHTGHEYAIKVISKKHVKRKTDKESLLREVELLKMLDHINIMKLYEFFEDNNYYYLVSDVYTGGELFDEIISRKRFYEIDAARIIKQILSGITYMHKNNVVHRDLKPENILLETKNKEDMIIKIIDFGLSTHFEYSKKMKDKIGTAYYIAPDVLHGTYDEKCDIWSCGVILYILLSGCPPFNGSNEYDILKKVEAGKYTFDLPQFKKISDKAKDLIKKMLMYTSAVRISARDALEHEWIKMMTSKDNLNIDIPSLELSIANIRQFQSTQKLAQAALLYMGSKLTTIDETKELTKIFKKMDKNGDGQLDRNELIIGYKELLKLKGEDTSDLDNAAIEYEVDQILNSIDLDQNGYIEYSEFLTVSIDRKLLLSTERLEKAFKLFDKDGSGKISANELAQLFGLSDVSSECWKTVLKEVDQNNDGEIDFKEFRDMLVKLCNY

Chain of Protein kinase 7 (PK7), Plasmodium falciparum 3D7 (PF3D7_0213400) (Q7YTF7 1-343): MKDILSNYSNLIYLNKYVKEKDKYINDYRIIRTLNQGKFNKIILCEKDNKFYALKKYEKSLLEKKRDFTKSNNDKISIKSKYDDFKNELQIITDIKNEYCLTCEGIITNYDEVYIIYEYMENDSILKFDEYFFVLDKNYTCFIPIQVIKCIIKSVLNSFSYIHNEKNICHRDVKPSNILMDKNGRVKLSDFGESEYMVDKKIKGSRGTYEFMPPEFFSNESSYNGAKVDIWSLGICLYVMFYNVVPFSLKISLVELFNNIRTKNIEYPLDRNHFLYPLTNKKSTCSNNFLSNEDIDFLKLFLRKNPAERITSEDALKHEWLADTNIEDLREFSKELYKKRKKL
Chain of L-lactate dehydrogenase (Plasmodium falciparum (isolate CDC / Honduras)) (Q27743 whole entry, looked up): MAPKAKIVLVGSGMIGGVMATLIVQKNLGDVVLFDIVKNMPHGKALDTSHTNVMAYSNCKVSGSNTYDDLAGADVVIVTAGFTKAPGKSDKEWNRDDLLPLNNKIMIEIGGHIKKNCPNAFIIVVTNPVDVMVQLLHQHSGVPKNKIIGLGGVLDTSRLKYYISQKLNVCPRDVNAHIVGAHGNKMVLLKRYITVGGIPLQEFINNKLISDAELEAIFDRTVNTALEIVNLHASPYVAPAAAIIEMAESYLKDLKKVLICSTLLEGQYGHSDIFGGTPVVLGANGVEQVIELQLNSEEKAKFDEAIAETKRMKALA
Chain of Calcium-dependent protein kinase 1 (Plasmodium falciparum (isolate 3D7)) (P62344 whole entry, looked up): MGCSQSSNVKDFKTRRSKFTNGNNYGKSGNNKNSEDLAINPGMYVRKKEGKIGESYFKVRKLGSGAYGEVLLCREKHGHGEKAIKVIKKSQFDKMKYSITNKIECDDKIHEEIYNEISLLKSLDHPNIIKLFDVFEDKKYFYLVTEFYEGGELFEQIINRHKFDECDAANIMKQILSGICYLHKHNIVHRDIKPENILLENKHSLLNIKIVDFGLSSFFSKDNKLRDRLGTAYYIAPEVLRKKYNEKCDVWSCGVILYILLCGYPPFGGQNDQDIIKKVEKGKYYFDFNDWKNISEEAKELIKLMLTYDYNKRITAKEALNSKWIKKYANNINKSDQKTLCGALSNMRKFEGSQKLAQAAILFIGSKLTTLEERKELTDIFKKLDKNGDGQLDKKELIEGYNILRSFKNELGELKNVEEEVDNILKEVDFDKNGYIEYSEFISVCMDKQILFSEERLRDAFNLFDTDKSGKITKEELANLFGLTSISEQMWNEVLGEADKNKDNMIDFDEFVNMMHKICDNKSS
Chain of Plasmodium falciparum protein kinase 6 (PK6, PF3D7_1337100) (Q8IDW1 1-305): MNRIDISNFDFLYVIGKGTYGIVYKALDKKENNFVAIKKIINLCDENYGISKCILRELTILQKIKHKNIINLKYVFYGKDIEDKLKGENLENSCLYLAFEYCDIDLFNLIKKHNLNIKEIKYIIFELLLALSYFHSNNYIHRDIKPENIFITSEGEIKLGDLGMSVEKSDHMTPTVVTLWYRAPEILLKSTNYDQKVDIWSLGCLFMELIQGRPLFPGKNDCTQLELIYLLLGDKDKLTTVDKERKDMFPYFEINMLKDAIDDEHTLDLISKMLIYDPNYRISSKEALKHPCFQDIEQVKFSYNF

| SMILES | growth inhibition [1] | inhibition [2] | inhibition [3] [%] | growth inhibition [4] | outcome [5] | outcome [6] | outcome [7] | outcome [8] |
| --- | --- | --- | --- | --- | --- | --- | --- | --- |
| c1ccc(-c2cccnn2)cc1 | 6% | -7% | 0 | 98% (active) | inactive | inactive | inactive | inactive |
| CCNc1cc(C(=O)N[C@@H](Cc2ccccc2)[C@H](O)CNC2(CCC(C)C)CC2)cc(N2CCCCS2(=O)=O)c1 | 52% (active) | 6% | 2 | 90% (active) | inactive | inactive | inactive | inactive |
| CSc1nccc(-c2ccc3ccnc(N)c3c2)n1 | 98% (active) | 30% | 0 | 101% (active) | inactive | inactive | inactive | inactive |
| CC1(C)N=C(N)N=C(N)N1OCCCCCCOc1ccc(Cl)c2ccccc12 | 94% (active) | 62% (active) | 1 | 91% (active) | inactive | inactive | inactive | inactive |
| CC(C)CN1CCC(COc2ccc3ncn(-c4cc(O[C@H](C)c5ccccc5C(F)(F)F)c(C(N)=O)s4)c3c2)CC1 | 86% (active) | 46% | 7 | 97% (active) | inactive | inactive | inactive | inactive |
| O=C(Nc1ccc(Cn2ncc(N3CCCNCC3)c(Cl)c2=O)cc1)Nc1cccc(SC(F)(F)F)c1 | 33% | 12% | 4 | 92% (active) | inactive | inactive | inactive | inactive |
| Cc1cc(C(=O)Nc2ccc3c(c2)CCN3C2CCN(Cc3cccc(F)c3F)C2)no1 (stereo not drawn) | 94% (active) | 0% | -4 | 95% (active) | inactive | inactive | inactive | inactive |
| COc1ccc2nccc([C@@H](O)CN3CCC(NC(=O)C(=Cc4ccc(C#N)cc4)c4ccc(-c5ccccc5)cc4)CC3)c2c1 | 84% (active) | 5% | -5 | 101% (active) | inactive | inactive | inactive | inactive |
| CN1CCC[C@H]1COc1ccc(CN2CC[C@H](NC(=O)c3ccc(Cl)c(Cl)c3)C2)cc1Cl | 44% | 53% (active) | -2 | 97% (active) | inactive | inactive | inactive | inactive |
| O=C(NC1CCCCC1)C1CCCN(C(=O)c2ccc(O)c(-c3ccc(Cl)c(Cl)c3)c2)C1 (stereo not drawn) | 42% | 22% | 0 | 89% (active) | inactive | inactive | inactive | inactive |
| CCCCc1ccc(C(=O)Nc2ccc3nc(N4CCN(C)CC4)cc(C)c3c2)cc1 | 21% | 44% | -6 | 90% (active) | inactive | inactive | inactive | inactive |
| CNC(=O)Cc1ccc(C(=O)Nc2cccc(-c3cccc(-c4nc5ccc(C(F)(F)F)cc5[nH]4)c3)c2)cc1 | 37% | 40% | 5 | 95% (active) | inactive | inactive | inactive | inactive |
| CN(C)c1cc(C(=O)N[C@@H](Cc2ccccc2)[C@H](O)CNC2CCCCC2)cc2[nH]ccc12 | 97% (active) | 10% | 3 | 98% (active) | inactive | inactive | inactive | inactive |
| CC(C)c1cc(Oc2c(I)cc(CCCc3ncc[nH]3)cc2I)ccc1O | 1% | 28% | 0 | 88% (active) | inactive | inactive | inactive | inactive |
| Cc1cc(OCCCN2CCC(NS(=O)(=O)c3cccc(Br)c3)CC2)c2ccccc2n1 | 28% | 28% | -2 | 95% (active) | inactive | inactive | inactive | inactive |
| Cc1nc(NCCc2cnc[nH]2)cc(NCc2ccccc2)n1 | 5% | 5% | -2 | 100% (active) | inactive | inactive | inactive | inactive |
| O=C(NCCCCN1CCC(c2ccc([N+](=O)[O-])cc2)CC1)c1ccc(NC(=O)c2ccc(Cl)cc2)cc1 | 55% (active) | 15% | 2 | 100% (active) | inactive | inactive | inactive | inactive |
| S=C(NCCc1ccccc1)Nc1ccc2ncsc2c1 | 3% | -20% | -3 | 96% (active) | inactive | inactive | inactive | inactive |
| COc1ccc2nccc([C@@H](O)CN3CCC(NC(=O)/C=C/c4cc(F)cc(NC(C)=O)c4)CC3)c2c1 | 49% | 7% | 5 | 97% (active) | inactive | inactive | inactive | inactive |
| CC(C)CNCc1ccc(-c2cccc(CNC3CCN(Cc4ccccc4)CC3)c2)cc1 | 100% (active) | 34% | -9 | 101% (active) | inactive | inactive | inactive | inactive |
| Cc1cc(C(=O)NCc2ccc(-c3c(C)noc3C)cc2)n(-c2ccccc2)n1 | 90% (active) | 4% | 3 | 92% (active) | inactive | inactive | inactive | inactive |

| SMILES | growth inhibition [1] | inhibition [2] | inhibition [3] [%] | growth inhibition [4] | outcome [5] | outcome [6] | outcome [7] | outcome [8] |
| --- | --- | --- | --- | --- | --- | --- | --- | --- |
| COc1ccccc1C1CN(Cc2coc3ccccc3c2=O)Cc2ccccc2O1 (stereo not drawn) | 61% (active) | 4% | 2 | 87% (active) | inactive | inactive | inactive | inactive |
| CC(C)CNC(=O)c1ccnc(-c2ccc(CNCCCc3ccccc3)cc2)c1 | 22% | 12% | -3 | 99% (active) | inactive | inactive | inactive | inactive |
| CN(N=Cc1ccccc1)C(N)=NCCCC#Cc1cccc(CN2CCCC2)c1 | 3% | 16% | -2 | 89% (active) | inactive | inactive | inactive | inactive |
| COCCN(CCOC)c1ncc(-c2ccsc2)c(-c2nc(C)c(C)s2)n1 | 63% (active) | 1% | 5 | 96% (active) | inactive | inactive | inactive | inactive |
| C[C@@H]1CN(c2cnn(Cc3cccc(NC(=O)Nc4cccc(C(F)(F)F)c4)c3)c(=O)c2Cl)C[C@H](C)N1 | 74% (active) | 19% | -4 | 96% (active) | inactive | inactive | inactive | inactive |
| Cc1cccc(Nc2nccc(NCC(O)c3cccc(C(F)(F)F)c3)n2)c1 (stereo not drawn) | 94% (active) | 25% | -2 | 100% (active) | inactive | inactive | inactive | inactive |
| CC(=O)Nc1ccc(Nc2cc(C)nc(Nc3ccc(NC(C)=O)cc3)n2)cc1 | 65% (active) | 4% | -2 | 99% (active) | inactive | inactive | inactive | inactive |
| c1ccc2c(c1)CN(CC1CC1)CC1(CCN(Cc3c[nH]c4cnccc34)CC1)O2 | 14% | 30% | -1 | 101% (active) | inactive | inactive | inactive | inactive |
| Cc1sc(CNCCCNc2cc(=O)c3ccccc3[nH]2)cc1Br | 83% (active) | 12% | -3 | 100% (active) | inactive | inactive | inactive | inactive |
| O=C(Cc1cnc[nH]1)Nc1ccc(-c2cccc(-c3nc4ccc(C(F)(F)F)cc4[nH]3)c2)cc1 | 95% (active) | 20% | -8 | 101% (active) | inactive | inactive | inactive | inactive |
| c1cc(CN2CCCCC2)cc(-c2cccc(-c3nc4ccccc4[nH]3)c2)c1 | 37% | 39% | 0 | 100% (active) | inactive | inactive | inactive | inactive |
| CCOc1cc(C(=O)NC2CC(C)(C)NC(C)(C)C2)ccc1-c1nc2ccc(Cl)cc2[nH]1 | 64% (active) | 46% | 4 | 100% (active) | inactive | inactive | inactive | inactive |
| c1ccc2[nH]c(CN(Cc3nc4ccccc4[nH]3)Cc3nc4ccccc4[nH]3)nc2c1 | 86% (active) | 39% | -2 | 81% (active) | inactive | inactive | inactive | inactive |
| CN(C)Cc1ccc(-c2ccc3c(Nc4ccc(Oc5ccccc5)cc4)ccnc3c2)o1 | 100% (active) | 10% | 2 | 101% (active) | inactive | inactive | inactive | inactive |
| COc1cccc2cc(C(=O)N[C@@H](CC(C)C)C(=O)N[C@H](/C=N/N3CC(=O)NC3=O)CC(C)C)oc12 | 64% (active) | 3% | 2 | 86% (active) | inactive | inactive | inactive | inactive |
| O=S(=O)(c1ccc(Oc2ccccc2)cc1)N(CCC(O)(C(F)(F)F)C(F)(F)F)Cc1cccc(O)c1 | 99% (active) | -13% | 5 | 102% (active) | inactive | inactive | inactive | inactive |
| Cc1ccc(OC2CCN(CCCCC3(C)C(=O)Nc4ccccc43)CC2)cc1 (stereo not drawn) | 2% | 63% (active) | -3 | 100% (active) | inactive | inactive | inactive | inactive |
| CC(Cc1ccc(NC(=O)c2ccc(NCCc3ccccc3)cc2)cc1)NCCc1cccc(Cl)c1 (stereo not drawn) | 1% | 25% | 4 | 92% (active) | inactive | inactive | inactive | inactive |
| Cc1cccn2c(=O)c3cc(C(=O)NCCN4CCOCC4)c(=N)n(CCc4ccccc4)c3nc12 | 85% (active) | 13% | 1 | 100% (active) | inactive | inactive | inactive | inactive |
| COc1ccc(Cn2c(Nc3cccc(C(F)(F)F)c3)nc3cc(C(=O)NCCN4CCCC4)ccc32)cc1Cl | 54% (active) | 11% | 2 | 97% (active) | inactive | inactive | inactive | inactive |
